Source: PubChem BioAssay (NCATS)
Inconclusive results are not listed. Entries that show only a call come without a potency. Activity calls are given as the source filed them. Calls follow the shape of the dose curve; as a rule, active = well fitted inhibition curve with a large enough effect; inconclusive = small, poorly fitted or top-dose-only effect; inactive = flat fitted curve, though single readings scatter.

Experiments:
Assay in all cases: qHTS profiling for inhibitors of Plasmodium falciparum proliferation (AID 504749); also: nearly all actives have a fitted effect of over 60% in size
Settings in all cases: P. falciparum in erythrocytes, SYBR Green DNA, 72 h; series mostly up to 28.7 µM
JCK = test system: JCK
How it was run: (§1)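 SYBR Green fluorescence of parasite DNA, read after lysis and overnight dark incubation, measured growth over 72 h in erythrocyte culture at 0.3% parasitemia and 2.5% hematocrit. Data normalised to DMSO and 0.29 uM artemisinin, with plate-drift correction.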

N140 = test system: N140
How it was run: as §1

P93_24 = test system: P93_24
How it was run: as §1

P94_40 = test system: P94_40
How it was run: as §1

PAD = test system: PAD
How it was run: as §1

PC15 = test system: PC15
How it was run: as §1

PC26 = test system: PC26
How it was run: as §1

PC49 = test system: PC49
How it was run: as §1

SC27B = test system: SC27B
How it was run: as §1

TAB109 = test system: TAB109
How it was run: as §1

TAB113 = test system: TAB113
How it was run: as §1

TAB165 = test system: TAB165
How it was run: as §1

W2 = test system: W2
How it was run: as §1
Potency is read from the fitted curve at half-maximal effect.

Row | SMILES | Potency (JCK) | Potency (N140) | Potency (P93_24) | Potency (P94_40) | Potency (PAD) | Potency (PC15) | Potency (PC26) | Potency (PC49) | Potency (SC27B) | Potency (TAB109) | Potency (TAB113) | Potency (TAB165) | Potency (W2)
1 | CC(C)(Oc1ccc(Cl)cc1)C(=O)O | inactive | inactive | inactive | inactive | inactive | inactive | inactive | inactive | inactive | inactive | inactive | inactive | inactive
2 | CCCCCCCCCCCCCCCCOP(=O)([O-])OCC[N+](C)(C)C | inactive | inactive | inactive | inactive | inactive | inactive | inactive | inactive | inactive | inactive | inactive | inactive | 
3 | C#C[C@]1(OC(C)=O)CC[C@H]2[C@@H]3CCC4=C[C@@H](OC(C)=O)CC[C@@H]4[C@H]3CC[C@@]21C | inactive | inactive | inactive | inactive | inactive | inactive | inactive | inactive | inactive | inactive | inactive | inactive | inactive
4 | CCN(CC)C(=O)N1CCN(C)CC1 | inactive | inactive | inactive | inactive | inactive | inactive | inactive | inactive | inactive | inactive | inactive | inactive | inactive
5 | c1ccc(-c2ccc(C(c3ccccc3)n3ccnc3)cc2)cc1 (stereo not given) |  | 7.08 µM (active) | 3.16 µM (active) | 11.2 µM (active) | 7.94 µM (active) | 11.2 µM (active) | 12 µM (active) |  | 6.31 µM (active) | 8.91 µM (active) | 11.2 µM (active) | 2.82 µM (active) | 5.36 µM (active)
6 | Oc1c(Cl)cc(Cl)cc1Sc1cc(Cl)cc(Cl)c1O | inactive | inactive | inactive | inactive | inactive | inactive | inactive | inactive | inactive | inactive | inactive | inactive | inactive
